Reference: ChEMBL document CHEMBL1961873, “Compounds: GSK PKIS; Assays: Nanosyn kinase panel” (2012)

Key:
[1] = target: T1, Aurora kinase A (Homo sapiens) (UniProt O14965); conditions: at 1 µM;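 note: values are mean percent inhibition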
T1 sequence (whole entry): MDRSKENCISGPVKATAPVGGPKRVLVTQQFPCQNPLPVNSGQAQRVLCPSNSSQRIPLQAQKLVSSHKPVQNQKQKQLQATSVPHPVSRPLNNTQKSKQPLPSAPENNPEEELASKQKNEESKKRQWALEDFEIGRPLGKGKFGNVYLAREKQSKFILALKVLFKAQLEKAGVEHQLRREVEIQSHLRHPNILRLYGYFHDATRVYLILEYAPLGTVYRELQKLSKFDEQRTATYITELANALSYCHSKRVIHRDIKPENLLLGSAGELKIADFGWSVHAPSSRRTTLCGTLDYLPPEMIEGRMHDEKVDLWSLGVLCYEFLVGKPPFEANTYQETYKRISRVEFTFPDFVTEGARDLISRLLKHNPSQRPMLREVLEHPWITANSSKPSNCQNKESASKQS

[2] = target: Aurora kinase B (Homo sapiens) (UniProt Q96GD4); conditions: at 0.1 µM
Aurora kinase B (Homo sapiens), sequence (Q96GD4 whole entry): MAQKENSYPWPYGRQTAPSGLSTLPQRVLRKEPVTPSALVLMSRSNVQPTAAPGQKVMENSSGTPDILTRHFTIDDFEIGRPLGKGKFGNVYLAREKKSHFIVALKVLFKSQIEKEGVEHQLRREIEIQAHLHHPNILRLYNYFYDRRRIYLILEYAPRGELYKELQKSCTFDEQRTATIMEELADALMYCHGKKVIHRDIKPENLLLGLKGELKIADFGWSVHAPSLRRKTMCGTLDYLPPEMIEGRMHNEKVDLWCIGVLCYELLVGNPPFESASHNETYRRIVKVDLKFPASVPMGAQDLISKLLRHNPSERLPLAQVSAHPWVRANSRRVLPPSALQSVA

[3] = target: Aurora kinase B (Homo sapiens) (UniProt Q96GD4); conditions: at 1 µM
[4] = target: T2, Aurora kinase C (Homo sapiens) (UniProt Q9UQB9); conditions: at 0.1 µM
T2 sequence (whole entry): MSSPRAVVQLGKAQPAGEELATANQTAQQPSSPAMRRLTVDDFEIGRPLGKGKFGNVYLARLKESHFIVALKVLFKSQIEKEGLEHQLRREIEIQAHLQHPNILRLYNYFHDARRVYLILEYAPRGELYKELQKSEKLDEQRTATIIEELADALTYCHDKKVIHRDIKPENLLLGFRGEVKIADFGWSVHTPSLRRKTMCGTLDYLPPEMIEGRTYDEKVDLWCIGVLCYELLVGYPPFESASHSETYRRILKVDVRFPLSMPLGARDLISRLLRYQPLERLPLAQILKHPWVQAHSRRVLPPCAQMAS

[5] = target: T2, Aurora kinase C (Homo sapiens); conditions: at 1 µM
[6] = target: Serine/threonine-protein kinase 10 (Homo sapiens) (UniProt O94804); conditions: at 0.1 µM
Serine/threonine-protein kinase 10 (Homo sapiens), sequence (O94804 whole entry, looked up): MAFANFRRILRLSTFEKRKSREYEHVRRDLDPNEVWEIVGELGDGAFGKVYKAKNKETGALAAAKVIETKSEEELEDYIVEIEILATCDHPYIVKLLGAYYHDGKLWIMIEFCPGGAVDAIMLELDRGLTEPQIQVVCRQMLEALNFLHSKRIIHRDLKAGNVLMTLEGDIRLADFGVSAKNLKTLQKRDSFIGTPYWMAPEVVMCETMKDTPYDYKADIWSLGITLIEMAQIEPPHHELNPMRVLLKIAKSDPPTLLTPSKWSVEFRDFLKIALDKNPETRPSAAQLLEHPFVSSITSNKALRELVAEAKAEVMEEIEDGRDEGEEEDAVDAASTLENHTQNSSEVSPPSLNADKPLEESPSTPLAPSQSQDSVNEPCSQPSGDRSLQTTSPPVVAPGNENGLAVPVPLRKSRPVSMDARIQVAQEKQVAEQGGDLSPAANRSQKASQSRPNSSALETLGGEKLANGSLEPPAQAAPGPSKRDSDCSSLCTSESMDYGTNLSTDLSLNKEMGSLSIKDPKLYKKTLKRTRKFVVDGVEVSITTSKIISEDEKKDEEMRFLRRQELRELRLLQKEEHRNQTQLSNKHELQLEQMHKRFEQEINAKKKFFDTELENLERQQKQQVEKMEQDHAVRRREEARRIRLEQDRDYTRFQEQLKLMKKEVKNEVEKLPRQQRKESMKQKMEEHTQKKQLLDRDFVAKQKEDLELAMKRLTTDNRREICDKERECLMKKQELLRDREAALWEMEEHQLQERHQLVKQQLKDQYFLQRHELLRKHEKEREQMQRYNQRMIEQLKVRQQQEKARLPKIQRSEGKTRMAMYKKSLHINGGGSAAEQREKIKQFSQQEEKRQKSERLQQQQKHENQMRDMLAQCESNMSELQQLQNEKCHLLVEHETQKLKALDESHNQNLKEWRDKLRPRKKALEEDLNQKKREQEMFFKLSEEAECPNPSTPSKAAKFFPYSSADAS

[7] = target: Serine/threonine-protein kinase 10 (Homo sapiens) (UniProt O94804); conditions: at 1 µM
[8] = target: T3, Mitogen-activated protein kinase kinase kinase kinase 2 (Homo sapiens) (UniProt Q12851); conditions: at 0.1 µM
T3 sequence (whole entry): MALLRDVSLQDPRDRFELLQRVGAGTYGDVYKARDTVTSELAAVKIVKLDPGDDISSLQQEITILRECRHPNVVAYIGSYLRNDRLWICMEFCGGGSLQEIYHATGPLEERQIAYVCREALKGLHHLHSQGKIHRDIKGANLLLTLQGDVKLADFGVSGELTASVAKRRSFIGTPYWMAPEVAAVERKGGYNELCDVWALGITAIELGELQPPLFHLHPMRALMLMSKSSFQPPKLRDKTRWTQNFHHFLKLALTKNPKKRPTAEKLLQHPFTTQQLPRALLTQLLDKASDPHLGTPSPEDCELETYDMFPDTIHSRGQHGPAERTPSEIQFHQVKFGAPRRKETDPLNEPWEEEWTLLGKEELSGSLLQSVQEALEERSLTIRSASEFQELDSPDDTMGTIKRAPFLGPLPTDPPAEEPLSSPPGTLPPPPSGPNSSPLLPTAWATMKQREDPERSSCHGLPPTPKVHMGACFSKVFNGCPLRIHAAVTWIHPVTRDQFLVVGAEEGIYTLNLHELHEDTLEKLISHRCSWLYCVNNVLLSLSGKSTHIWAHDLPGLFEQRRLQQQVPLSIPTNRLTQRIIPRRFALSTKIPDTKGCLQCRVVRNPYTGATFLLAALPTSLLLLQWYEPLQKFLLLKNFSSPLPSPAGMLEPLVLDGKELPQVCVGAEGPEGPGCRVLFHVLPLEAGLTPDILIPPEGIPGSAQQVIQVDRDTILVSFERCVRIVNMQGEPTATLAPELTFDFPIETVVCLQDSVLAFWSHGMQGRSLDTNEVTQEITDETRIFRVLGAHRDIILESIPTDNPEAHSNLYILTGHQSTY

[9] = target: T3, Mitogen-activated protein kinase kinase kinase kinase 2 (Homo sapiens); conditions: at 1 µM
[10] = target: Mitogen-activated protein kinase kinase kinase kinase 4 (Homo sapiens) (UniProt O95819); conditions: at 0.1 µM
Mitogen-activated protein kinase kinase kinase kinase 4 (Homo sapiens), sequence (O95819 2-1239 limits assumed): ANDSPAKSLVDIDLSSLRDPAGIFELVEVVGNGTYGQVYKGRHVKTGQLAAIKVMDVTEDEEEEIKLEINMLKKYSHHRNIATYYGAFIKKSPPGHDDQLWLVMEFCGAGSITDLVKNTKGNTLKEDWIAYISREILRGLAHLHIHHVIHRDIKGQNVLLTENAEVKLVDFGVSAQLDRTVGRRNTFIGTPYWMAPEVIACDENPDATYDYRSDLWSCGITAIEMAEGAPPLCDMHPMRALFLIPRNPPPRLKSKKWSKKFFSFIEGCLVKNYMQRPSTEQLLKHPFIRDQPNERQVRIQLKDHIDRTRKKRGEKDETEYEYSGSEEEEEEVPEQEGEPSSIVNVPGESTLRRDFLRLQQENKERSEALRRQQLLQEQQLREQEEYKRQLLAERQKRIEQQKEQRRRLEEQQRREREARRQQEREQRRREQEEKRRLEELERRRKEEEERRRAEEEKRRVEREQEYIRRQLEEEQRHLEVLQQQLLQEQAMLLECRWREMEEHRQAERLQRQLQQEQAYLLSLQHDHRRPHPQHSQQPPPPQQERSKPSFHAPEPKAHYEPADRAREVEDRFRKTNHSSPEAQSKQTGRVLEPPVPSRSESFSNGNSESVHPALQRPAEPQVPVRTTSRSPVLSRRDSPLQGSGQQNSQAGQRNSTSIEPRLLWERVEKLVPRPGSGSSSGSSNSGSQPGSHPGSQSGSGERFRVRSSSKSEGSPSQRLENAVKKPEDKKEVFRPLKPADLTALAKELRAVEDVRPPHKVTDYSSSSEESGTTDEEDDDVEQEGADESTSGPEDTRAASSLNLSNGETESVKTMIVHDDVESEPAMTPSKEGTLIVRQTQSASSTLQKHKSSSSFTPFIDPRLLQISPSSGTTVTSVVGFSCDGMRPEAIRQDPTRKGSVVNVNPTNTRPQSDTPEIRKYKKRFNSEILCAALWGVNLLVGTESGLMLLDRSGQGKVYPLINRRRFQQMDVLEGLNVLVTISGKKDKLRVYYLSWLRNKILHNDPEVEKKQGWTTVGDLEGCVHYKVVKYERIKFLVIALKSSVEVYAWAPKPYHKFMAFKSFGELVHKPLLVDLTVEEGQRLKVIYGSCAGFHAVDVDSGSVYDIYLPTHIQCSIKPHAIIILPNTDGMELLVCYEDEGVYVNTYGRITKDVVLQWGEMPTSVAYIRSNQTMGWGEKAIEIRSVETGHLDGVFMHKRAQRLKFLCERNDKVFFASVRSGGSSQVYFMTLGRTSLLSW

`O=C(NCC1CC1)c1ccc(-c2cccc(C(=O)NC3CC3)c2)cc1` gave an inhibition [1] of 6.45%, an inhibition [2] of 2.04% and an inhibition [3] of 5.76%. The inhibition [4] was 0.57%, the inhibition [5] was 11.8% and the inhibition [6] was 3.1%. It also gave an inhibition [7] of -0.77%, an inhibition [8] of 1.43% and an inhibition [9] of 2.37%. The inhibition [10] was 2.9%.

Compound `N#Cc1ccc(Oc2nccc(-c3c(-c4ccc(F)cc4)ncn3C3CCNCC3)n2)cc1` has an inhibition [1] of 4.78%, an inhibition [2] of 3.58% and an inhibition [3] of 5.49%. The inhibition [4] was 0.14%, the inhibition [5] was 3.86% and the inhibition [6] was 6.19%. For the same compound, the inhibition [7] was 8.89%, the inhibition [8] was 0.91% and the inhibition [9] was 4.07%. For the same compound, the inhibition [10] was 3.8%.

Work on `COc1ccc2cc(-c3c(-c4ccncc4)nc(-c4ccc([S+](C)[O-])cc4C)n3C)ccc2c1` (stereo not given) yielded an inhibition [1] of 4.24%, an inhibition [2] of 2.96% and an inhibition [3] of 6.06%. It also gave an inhibition [4] of -0.11%, an inhibition [5] of 2.95% and an inhibition [6] of 52.4%. It also gave an inhibition [7] of 97.3%, an inhibition [8] of -0.16% and an inhibition [9] of 0.1%. For the same compound, the inhibition [10] was 1.21%.

`CCc1nccc2c1nc(-c1nonc1N)n2CC` was tested, and the inhibition [1] was 11.2%, the inhibition [2] was 1.28% and the inhibition [3] was 5.03%. For the same compound, the inhibition [4] was 0.67%, the inhibition [5] was 5.21% and the inhibition [6] was -0.01%. The inhibition [7] was 3.09%, the inhibition [8] was 2.12% and the inhibition [9] was 2.26%. For the same compound, the inhibition [10] was 2.56%.

For `CN(C)c1ccc2c(c1)/C(=C/Nc1ccc(S(N)(=O)=O)cc1)C(=O)N2`, the inhibition [1] was 50.7%, the inhibition [2] was 4.95% and the inhibition [3] was 30.4%. For the same compound, the inhibition [4] was 17.9%, the inhibition [5] was 48% and the inhibition [6] was 3%. It also gave an inhibition [7] of 18.1%, an inhibition [8] of 5.66% and an inhibition [9] of 29.9%. For the same compound, the inhibition [10] was 23.9%.

With `CCC(=O)Nc1ccc(C)c(-c2ccc(C(=O)NCC3CC3)cc2)c1` the inhibition [1] was 4.11%, the inhibition [2] was -0.16% and the inhibition [3] was 3.49%. For the same compound, the inhibition [4] was -1.01%, the inhibition [5] was 3.82% and the inhibition [6] was 1.74%. For the same compound, the inhibition [7] was 5.36%, the inhibition [8] was 0.41% and the inhibition [9] was 1.16%. For the same compound, the inhibition [10] was 4.98%.

`COc1cc(Nc2ncc3c(C)nc(-c4cccc(Oc5ccccc5)c4)n3n2)cc(OC)c1OC` gave an inhibition [1] of 44.4%, an inhibition [2] of 2% and an inhibition [3] of 15.8%. The inhibition [4] was 1.04%, the inhibition [5] was 30.1% and the inhibition [6] was 1.18%. The inhibition [7] was 1.99%, the inhibition [8] was 1.28% and the inhibition [9] was 4.18%. For the same compound, the inhibition [10] was 1.36%.

For `COc1ccc2cc(-c3c(-c4ccncc4)nc(-c4ccc(S(C)(=O)=O)cc4C)n3C)ccc2c1`, the inhibition [1] was 17.6%, the inhibition [2] was 4.05% and the inhibition [3] was 16.2%. For the same compound, the inhibition [4] was 1.31%, the inhibition [5] was 12.7% and the inhibition [6] was 43.9%. For the same compound, the inhibition [7] was 95.3%, the inhibition [8] was 0.86% and the inhibition [9] was 0.3%. The inhibition [10] was 4.65%.

With `CCc1ccc(Oc2nccc(-c3c(-c4ccc(F)cc4)ncn3C3CCNCC3)n2)cc1` the inhibition [1] was 2.66%, the inhibition [2] was 3.48% and the inhibition [3] was 2.75%. The inhibition [4] was 1.29%, the inhibition [5] was 3.88% and the inhibition [6] was 4.86%. For the same compound, the inhibition [7] was 8.03%, the inhibition [8] was 1.71% and the inhibition [9] was 15.4%. For the same compound, the inhibition [10] was 2.58%.

In the case of `CN(C)CCCNc1nccc(-c2c(-c3ccc(F)cc3)nn3cc(C(F)(F)F)ccc23)n1`, the inhibition [1] is reported as 6.4%, the inhibition [2] is reported as 0.91% and the inhibition [3] is reported as 6.92%. For the same compound, the inhibition [4] was -1.31%, the inhibition [5] was -0.03% and the inhibition [6] was 2.34%. It also gave an inhibition [7] of 7.46%, an inhibition [8] of 4.09% and an inhibition [9] of 7.36%. It also gave an inhibition [10] of 5.21%.

Work on `COc1cccc(/C=N/Nc2ncnc3c2cnn3-c2cccc(OC)c2)c1` yielded an inhibition [1] of 3.52%, an inhibition [2] of 2.75% and an inhibition [3] of 5.96%. For the same compound, the inhibition [4] was 0.31%, the inhibition [5] was 3.9% and the inhibition [6] was 5.31%. For the same compound, the inhibition [7] was 6.35%, the inhibition [8] was -0.07% and the inhibition [9] was 2.67%. The inhibition [10] was 7.63%.

Work on `CNC(=O)c1cncc(/C=C/c2c(C)cccc2C)c1` yielded an inhibition [1] of -0.78%, an inhibition [2] of -3.36% and an inhibition [3] of -3.06%. The inhibition [4] was -3.26%, the inhibition [5] was -9.54% and the inhibition [6] was 1.24%. It also gave an inhibition [7] of 10.3%, an inhibition [8] of 0.91% and an inhibition [9] of 4.59%. For the same compound, the inhibition [10] was 4.81%.

Work on `O=C(Nc1n[nH]c2cc(-c3cc(F)ccc3F)ccc12)C1CC1` yielded an inhibition [1] of 18.1%, an inhibition [2] of 2.4% and an inhibition [3] of 6.93%. For the same compound, the inhibition [4] was 0.12%, the inhibition [5] was 8.07% and the inhibition [6] was 4.84%. The inhibition [7] was 13.1%, the inhibition [8] was 0.39% and the inhibition [9] was 5.06%. For the same compound, the inhibition [10] was 16.4%.

Compound `NS(=O)(=O)c1ccc(N/N=C2\C(=O)Nc3ccc(-c4cnco4)cc32)cc1` has an inhibition [1] of 33.1%, an inhibition [2] of -2.59% and an inhibition [3] of 1.73%. For the same compound, the inhibition [4] was -3.12%, the inhibition [5] was 11.5% and the inhibition [6] was 2.55%. The inhibition [7] was 8.33%, the inhibition [8] was 1.49% and the inhibition [9] was 4.85%. For the same compound, the inhibition [10] was 65.1%.

With `NC(=O)c1cc(-c2ccncc2)cc(-c2ccccc2)c1N` the inhibition [1] was 6.63%, the inhibition [2] was 3.91% and the inhibition [3] was 4.94%. For the same compound, the inhibition [4] was 1.71%, the inhibition [5] was 5.08% and the inhibition [6] was 6.67%. For the same compound, the inhibition [7] was 9.99%, the inhibition [8] was 0.27% and the inhibition [9] was 0.97%. For the same compound, the inhibition [10] was 11.9%.

Compound `COc1ccc2ncn(-c3cc(O[C@H](C)c4ccccc4Cl)c(C(N)=O)s3)c2c1` has an inhibition [1] of 0.29%, an inhibition [2] of -0.75% and an inhibition [3] of 1.24%. The inhibition [4] was -3.77%, the inhibition [5] was 1.77% and the inhibition [6] was 20.3%. The inhibition [7] was 59.1%, the inhibition [8] was 1.91% and the inhibition [9] was 11%. The inhibition [10] was 4.38%.

Work on `O=C1NC(=O)C(c2cccc(Cl)c2)=C1Nc1ccc(Cl)c(C(=O)O)c1` yielded an inhibition [1] of 8.62%, an inhibition [2] of 0.94% and an inhibition [3] of 8.32%. It also gave an inhibition [4] of 5.84%, an inhibition [5] of -0.75% and an inhibition [6] of 4.75%. For the same compound, the inhibition [7] was 6.92%, the inhibition [8] was 0.39% and the inhibition [9] was 2.05%. For the same compound, the inhibition [10] was 2.67%.

For `CN1CCN(CCCNc2nc3ccc(Oc4ccc(NC(=O)Nc5cc(C(F)(F)F)ccc5F)cc4)cc3[nH]2)CC1`, the inhibition [1] was -0.34%, the inhibition [2] was -0.75% and the inhibition [3] was 4.51%. For the same compound, the inhibition [4] was -5.06%, the inhibition [5] was 23.7% and the inhibition [6] was 15.9%. The inhibition [7] was 53%, the inhibition [8] was 3.12% and the inhibition [9] was 8.26%. It also gave an inhibition [10] of 2.15%.

`C/C(Nc1ccc(S(N)(=O)=O)cc1)=C1/C(=O)Nc2ccccc21` was tested, and the inhibition [1] was 37.8%, the inhibition [2] was 8.07% and the inhibition [3] was 48%. The inhibition [4] was 7.34%, the inhibition [5] was 85.7% and the inhibition [6] was 0.97%. For the same compound, the inhibition [7] was 9.28%, the inhibition [8] was 1.58% and the inhibition [9] was 17.7%. The inhibition [10] was 44.9%.
